This note sets out measurements from PubChem BioAssay (EPA / NIEHS).

The source made the active and inactive calls. The calls were made as follows: active = hit-call score of the fitted dose curve at least 0.9, where 1 is the maximum; inactive = score below 0.9.

Read-out in the assay: TIMP metallopeptidase inhibitor 2 (TIMP2), TIMP2 (gene 7077)
The experiment in a line: BSK_KF3CT_TIMP2: BioMAP Diversity Plus: KF3CT Assay for TIMP metallopeptidase inhibitor 2 (TIMP2) Biomarker Activity (AID 2283071). As to conditions: primary human keratinocytes with fibroblasts; actives raise or lower the signal. Here is the method: BSK_KF3CT is a cell-based, multiplexed-readout assay that uses keratinocytes and foreskin fibroblasts, a human skin primary cell co-culture, with measurements taken at 24 hours after chemical dosing in a 96-well plate.BSK_KF3CT_TIMP2 is an assay component measured in the BSK_KF3CT assay. It measures TIMP-2 antibody related to regulation of gene expression using ELISA technology.Data from the assay component BSK_KF3CT_TIMP2 was analyzed into 1 assay endpoint. This assay endpoint, BSK_KF3CT_TIMP2, was analyzed with bidirectional fitting relative to DMSO as the negative control and baseline of activity. Using a type of binding reporter, gain or loss-of-signal activity can be used to understand changes in the signaling as they relate to the gene TIMP2. Furthermore, this assay endpoint can be referred to as a primary readout, because this assay has produced multiple assay endpoints where this one serves a signaling function. To generalize the intended target to other relatable targets, this assay endpoint is annotated to the protease inhibitor intended target family, where the subfamily is metalloproteinase inhibitor.
The levels of cell surface (or secreted, indicated by the prefix "s") biomarker endpoints were measured by ELISA. Overt cytotoxicity to cells in confluent adherent cultures (all systems other than the BT system) was assessed by measuring total protein levels using sulforhodamine B (SRB) staining in parallel cultures at the time of biomarker measurements, indicated as SRB endpoints. For proliferation assays for adherent cell types, individual cell types are cultured at sub-confluence and relative cell numbers quantified by SRB staining at time points optimized for each system (48 h: 3C and CASM3C systems; 72 h: BT and HDF3CGF systems; 96 h: SAg system). SRB was performed by staining cells with 0.1% SRB after fixation with 10% TCA and reading wells at 560 nm.Viability and proliferation of PBMC (T cells) was quantified by Alamar Blue reduction for the SAg and BT systems. For PBMC viability (referred to as PBMC Cytotoxicity within the assay endpoint names), cells were plated (75,000/well in a 96-well plate) and then chemical samples added for 1 h before addition of activators, SEB and TSST-1 (20 ng/mL final concentration each). Cells were incubated for 90 h. Then, Alamar Blue (20 uL/well) (Invitrogen, Cat DAL1100) was added for 6 h, and the plates were read with a fluorescence microplate reader at 546/580 nm (excitation/emission). For PBMC proliferation, cells were plated and activated as above but incubated for only 16 h prior to addition of Alamar Blue. Plates were read after 6 h.
As to `O=[N+]([O-])C(CO)(CO)CO`, the result was inactive.
Still for that read-out and setting: as for `Nc1ccc(S(=O)(=O)c2ccc(N)cc2)cc1`, the entry is “inactive”; as for `Cc1ccc2ncccc2c1`, “inactive”.
Still for that read-out and setting: as for `CCOC(=O)C(C)(C)Oc1ccc(Cl)cc1`, the entry is “inactive”; as for `CCCCOC(=O)CCCCCCCCC(=O)OCCCC`, “inactive”; as for `C=CCc1ccc(O)c(OC)c1`, “inactive”.
On to `CC1(C)NC(=O)NC1=O`, for which the result was inactive.
Turning to `COc1cc(-c2nc(NC(=O)c3cc4cc(C)cc(C)c4n3CC(=O)O)sc2CCC2CCCCC2)c(OC)cc1Cl`, the AC50 was 1.54 µM (active).
In the case of `CCCc1cc(=O)[nH]c(=S)[nH]1`, the outcome was inactive.
On the same count and under the same terms, with `Cc1ccc(N(C)C)cc1` the entry was “inactive”.
Turning to `CC(=O)OCCOCCOCCOC(C)=O`, the outcome was inactive.
Same read-out and setting: as for `Cc1cccc(Nc2cc(Cl)nc(SCC(=O)O)n2)c1C`, the entry is “inactive”.
As to `O=C(N[C@@H](Cc1ccccc1)[C@@H](O)C(=O)N1C[C@@H](O)[C@@H](O)C1)c1cc2cc(Cl)ccc2[nH]1`, the half-maximal activity concentration (AC50) was 11.9 µM (active).
For the molecule `COCCOCCOC`, the outcome was inactive.
For the molecule `NC(=O)Cn1c(=O)cc(CCN2CCN(c3nccc4sccc34)CC2)c2ccc(F)cc21`, the result was inactive.
Still for that read-out and setting: as for `NCCO`, the entry is “inactive”.
Consider `CCCCCCCC=O`, for which the outcome was inactive.
Regarding `Clc1cc(Cl)c(Cl)cc1Cl`, the result was inactive.
Take `Cc1nc(-c2ccc3c(c2)CCN(CCC2CCC(NC(=O)/C=C/c4ccc(F)cc4)CC2)CC3)no1` (stereo not given): the result was inactive.
With `CNCc1cc(F)ccc1Oc1ccc(Cl)c(Cl)c1`, the outcome was inactive.
In the case of `CCOC(=O)CCC(=O)OCC`, the outcome was inactive.
The same measure, in the same setting: with `COc1cc(S(=O)(=O)O)c(C)cc1N=Nc1c(O)ccc2cc(S(=O)(=O)O)ccc12` the entry was “inactive”; with `CCCCCCCCCCCCCCCCCC(=O)O`, “inactive”; with `CC(C)c1ccc(C(=O)N=C(N)N)cc1S(C)(=O)=O`, “inactive”.
Same read-out and setting: with `Cc1c(C(=O)O)c(O)cc2c1C(=O)c1c(O)c([C@@H]3O[C@H](CO)[C@@H](O)[C@H](O)[C@H]3O)c(O)c(O)c1C2=O` the entry was “inactive”.
Turning to `Cc1ccccc1Cl`, the outcome was inactive.
Same read-out and setting: as for `COCCOC[C@H](CC1(C(=O)NC2CCC(C(=O)O)CC2)CCCC1)C(=O)Oc1ccc2c(c1)CCC2` (stereo not given in full), the entry is “inactive”.
Consider `Cc1ccc(Cl)cc1`, for which the outcome was inactive.
Still for that read-out and setting: with `CCOc1ccc2c(c1)C(C)=CC(C)(C)N2` the entry was “inactive”.
The same measure, in the same setting: with `CCCCCCC(=O)OCC` the entry was “inactive”; with `Cc1ccc(C(C)C)c(O)c1`, “inactive”.
Take `CC(=O)OC/C=C(\C)CCC=C(C)C`: the result was inactive.
The same measure, in the same setting: with `c1cc(-c2ccncc2)ccn1` the entry was “inactive”; with `CC(=O)C(C)=CC1C(C)=CCCC1(C)C` (stereo not given), “inactive”.
Consider `CCc1c(C(=O)NN2CCCCC2)nn(-c2ccc(Cl)cc2Cl)c1-c1ccc(Br)cc1`, for which the half-maximal activity concentration (AC50) was 5.8 µM (active).
As for `NS(=O)(=O)c1cc2c(cc1Cl)NCNS2(=O)=O`, the result was inactive.
Still for that read-out and setting: with `CC=Cc1ccc(O)c(OC)c1` the entry was “inactive”.
Turning to `Cc1oc(-c2ccccc2)nc1CCOc1cccc2c1ccn2CCC(=O)O`, the result was inactive.
As to `Nc1ccc2c(c1)C(=O)c1ccccc1C2=O`, the outcome was inactive.
Consider `OC[C@@H](O)[C@@H](O)[C@H](O)[C@H](O)CO`, for which the result was inactive.
